# HP1b chromo inh: HTS for Inhibitors of HP1-beta Chromodomain Interactions with Methylated Histone Tails; Chromobox protein homolog 1 (Homo sapiens), P83916; AID 540317, 2011; Potency, µM (top dose mostly 114 µM), without a hit: top-dose activity change, negative = inhibition, most hits filed as inhibitors; AlphaScreen HP1-beta / biotin-H3K9me3 peptide binding; 390,000 tested, 0.56% active; also: potency is read from the fitted curve at half-maximal effect; nearly all actives have a fitted effect of over 70% in size
#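 Compound inhibition of the preformed complex between 50 nM HP1-beta and 50 nM biotinylated H3K9me3 peptide was read by AlphaScreen. Buffer was PBS pH 7.4 with 0.01% Tween-20. Incubations ran 30 min at room temperature, with 10 ug/mL donor/acceptor beads.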
# G9a block: qHTS Assay for Inhibitors of Histone Lysine Methyltransferase G9a. 350,000 tested, 8.8% active. Potency, µM (highest dose often 102 µM), without a hit: at the top dose activity, negative = inhibition, usual class: inhibitors. AID 504332, 2011. Histone-lysine N-methyltransferase EHMT2 (Homo sapiens), Q96KQ7. G9a H3K9 monomethylation, AlphaScreen, 2 h; also: potency is read from the fitted curve at half-maximal effect; % is scaled to controls: 0 for no effect and ±100 for the full control effect; nearly all actives have a fitted effect of over 75% in size
#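 Chemiluminescent proximity detection of H3K9 monomethylation, read after 10 min bead incubation in the dark. Reaction: 20 nM G9a, 500 nM biotin-H3K9 peptide, 20 uM SAM cofactor, 2 h, room temperature, following 15 min enzyme-compound preincubation.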
# Six1-Eya2 blk: qHTS Assay for Inhibitors of the Six1/Eya2 Interaction. AlphaScreen GST-Six1/His-Eya2 binding, biochemical; hits give low values. activity change, % (no concentration beside the values). Homeobox protein SIX1 (Homo sapiens) + Protein phosphatase EYA2 (Homo sapiens), …. 360,000 tested, 0.56% active; in the data active = activity change below about -65%; inconclusive = mostly about -30% to -63%; also: % is scaled to controls: 0 for no effect and ±100 for the full control effect
# Target sequence (O00167 whole entry, looked up): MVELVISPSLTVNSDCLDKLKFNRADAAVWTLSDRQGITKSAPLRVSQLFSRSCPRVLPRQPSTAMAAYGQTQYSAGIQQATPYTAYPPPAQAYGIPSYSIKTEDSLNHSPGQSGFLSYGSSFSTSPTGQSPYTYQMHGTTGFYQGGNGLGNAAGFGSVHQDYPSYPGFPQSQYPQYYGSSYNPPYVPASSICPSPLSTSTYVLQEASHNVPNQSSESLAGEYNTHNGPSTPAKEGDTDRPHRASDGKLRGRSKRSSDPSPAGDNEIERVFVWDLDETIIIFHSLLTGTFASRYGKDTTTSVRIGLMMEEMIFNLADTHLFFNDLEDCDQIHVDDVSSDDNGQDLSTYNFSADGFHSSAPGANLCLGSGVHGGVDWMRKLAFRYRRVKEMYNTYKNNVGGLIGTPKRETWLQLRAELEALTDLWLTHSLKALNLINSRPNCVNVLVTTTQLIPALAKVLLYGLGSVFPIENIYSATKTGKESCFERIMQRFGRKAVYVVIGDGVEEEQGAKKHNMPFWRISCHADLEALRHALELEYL
# Target sequence (Q15475 whole entry, looked up): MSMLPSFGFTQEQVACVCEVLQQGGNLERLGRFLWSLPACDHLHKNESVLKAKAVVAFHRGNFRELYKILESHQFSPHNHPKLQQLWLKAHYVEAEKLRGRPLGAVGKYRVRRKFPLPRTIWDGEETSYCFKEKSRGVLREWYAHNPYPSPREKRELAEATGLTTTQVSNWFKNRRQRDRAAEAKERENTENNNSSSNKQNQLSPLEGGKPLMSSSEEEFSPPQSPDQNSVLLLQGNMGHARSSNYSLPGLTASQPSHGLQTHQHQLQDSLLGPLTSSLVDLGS
#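 GST-Six1 + His-Eya2 (5X stock: 250/500 nM); Tris pH 8.0, 300 mM NaCl, 0.05% BSA, 0.02% Tween 20; GSH donor/Ni acceptor beads; 1 h 37 °C dark; AlphaScreen readout.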
# BAZ2B inh: qHTS Assay for Inhibitors of BAZ2B | AlphaScreen BAZ2B-H3K14Ac peptide displacement | Potency, µM (titrated, usually from 114 µM), inactives show top-dose activity change, negative = inhibition, most hits filed as inhibitors | 360,000 tested, 4.4% active; also: potency is read from the fitted curve at half-maximal effect; % is scaled to controls: 0 for no effect and ±100 for the full control effect; nearly all actives have a fitted effect of over 60% in size
#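 BAZ2B 50 nM plus b-H3(5-23)K14Ac 50 nM, PBS pH 7.4/0.01% Tween-20, 30 min RT; compound added (max 110 uM), 30 min RT; streptavidin donor/Ni-chelate acceptor beads 10 ug/mL final, 20 min dark; AlphaScreen read.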
# CtBP-E1A inh: qHTS Assay for Inhibitors of the CtBP/E1A Interaction; AlphaScreen GST-E1A/His-CtBP binding, 1536-well; hits give low values; activity change, % (no concentration beside the values); 340,000 tested, 0.49% active; in the data active = activity change below about -65%; inconclusive = mostly about -30% to -63%; also: % is scaled to controls: 0 for no effect and ±100 for the full control effect
#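 Protein mix (5X: 125 nM each GST-E1A, His-CtBP) was incubated with pinned compound 2 h at 37 deg C in dark, in 50 mM Tris pH 8.0 buffer with 300 mM NaCl. Glutathione donor and nickel acceptor beads followed; AlphaScreen signal read after 1 h.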
# JMJD2A Tudor inh: qHTS Assay for Inhibitors of JMJD2A-Tudor Domain. Potency, µM (highest dose often 114 µM), inactives show top-dose activity change, negative = inhibition, hits mostly inhibitors. 390,000 tested, 4.4% active. Lysine-specific demethylase 4A (Homo sapiens), O75164. AlphaScreen JMJD2A-Tudor / H3K4me3 peptide binding; also: potency is read from the fitted curve at half-maximal effect; % is scaled to controls: 0 for no effect and ±100 for the full control effect; nearly all actives have a fitted effect of over 50% in size
# * hit, by the source's call; ? = inconclusive; nt = not tested or not shown; [ ] = dose if it differs, or a comment. A selection: hits, their analogues and other compounds. The true share with any hit is near 10%. Unless noted, calls follow the shape of the dose curve; as a rule, active = well fitted inhibition curve with a large enough effect; inconclusive = small, poorly fitted or top-dose-only effect; inactive = no such curve, though single readings can be large or run the other way.
SMILES,HP1b chromo inh,G9a block,Six1-Eya2 blk,BAZ2B inh,CtBP-E1A inh,JMJD2A Tudor inh
Cc1ccc(OCCCC(=O)Nc2cc(S(=O)(=O)N3CCOCC3)ccc2N2CCOCC2)cc1,1%,56µM*,3,-5%,-5,-18%
CC1=CC(C)(C)NC(=S)N1c1ccc(C)c(C)c1,19%,13%[59 µM],-3,-16%,-12,-15%
COc1ccc(CCNC(=O)C(=O)NCC2OCCN2S(=O)(=O)c2ccc(F)cc2)cc1 (stereo not drawn),53%,nt,18,37%,22,1%
C=CCc1ccc(OCCn2cncn2)c(OC)c1,34%,-16%,-6,10%,nt,6%
O=C(O)/C=C/c1ccc(O)c(O)c1,13%,11µM*,2,?,2,?
O=C(N/N=C/c1cc(O)ccc1Br)c1cccnc1,42%,nt,-91*,7.1µM*,-93*,45µM*
CC(Oc1ccc(Br)cc1)C(=O)Nc1nc(-c2ccccn2)cs1 (stereo not drawn),-16%,20µM*,-73*,56µM*,?,79µM*
C=CCn1c(SCC(=O)NCCC2=CCCCC2)nc2ccc(Cl)cc2c1=O,?,3%[59 µM],1,-2%,2,28µM*
CN(C)c1ccc(/C=C/C=C2/SC(=S)N(c3ccccc3)C2=O)cc1,-92%,?,-69*,?,-66*,5.6µM*
COCCNC(=S)N(CCc1c(C)[nH]c2ccc(F)cc12)Cc1ccco1,-5%,?,-7,71µM*,nt,-35%
Cc1ccccc1Nc1nc(N)nc(COC(=O)[C@@H](NC(=O)c2ccccc2Cl)C(C)C)n1,29%,0%,12,-5%,4,-6%
COC(=O)[C@]12CCCCC=C1N(Cc1ccccc1)C(=O)[C@H](CC(=O)NCc1cccs1)C2,nt,nt,7,nt,-20,nt
COc1ccc(/C=C/C(=O)NC(=S)NNC(=O)Cc2cccs2)cc1OC,10%,3.5µM*,-22,6%,?,-9%
Cc1cc2c(NC(=O)CC(C)(C)CC(=O)O)cccc2nn1,24%,nt,-1,50µM*,nt,-19%
Cc1ccc(CNS(=O)(=O)c2ccc(-n3cnnn3)c(C)c2)cc1,4%,-4%,-4,4%,-11,2%
COc1ccc(/C=C/C(=O)Oc2ccc(/C=N/NC(=O)c3ccccc3)cc2)cc1OC,10%,24%,2,0%,-75*,-15%
Cc1cc(Sc2nc(N)ncc2[N+](=O)[O-])ncn1,33%,32µM*,?,?,?,1%
O=C(NCCCc1ccccc1)c1cncc(Br)c1,41%,8%,0,-2%,2,13%
CC(C)C[C@H](NC(=O)C1CC(=O)N(c2ccc3c(c2)OCO3)C1)C(=O)NC1CCCCC1 (stereo partly drawn),28%,12%,2,-4%,0,-4%
COc1ccc(NC(=O)[C@@H](NC(=O)c2ccccc2F)C(C)C)cc1S(=O)(=O)N1CCOCC1,31%,11%,1,-5%,16,0%
COc1ccc(Cc2n[nH]c(=S)n2Cc2ccccc2)cc1Cl,-18%,6.3µM*,-3,?,-2,56µM*
COc1ccc(OCCOC(=O)CNC(=O)c2ccc(F)cc2)cc1,nt,nt,-4,nt,7,nt
CCOc1ccc2nc(NC(=O)CN3CCN(C)CC3)sc2c1,7%,35µM*,3,?,-4,-18%
Cc1ccccc1OCC(=O)N(Cc1ccc(N(C)C)cc1)C1CCS(=O)(=O)C1 (stereo not drawn),-14%,32µM*,-11,-46%,-12,?
Cc1cccc(C)c1NC(=O)c1nc(S(=O)(=O)Cc2ccccc2)ncc1Cl,21%[57 µM],?,-11,-3%,-1,-6%
